Active and inactive are the calls of the source. Cut-off read from the data, not from the text of the source: active = inhibition of mean fluorescence above about 33%; inactive = the rest.
Test: quorum sensing inhibitors in bacterial reporter, SAR follow-up, flow cytometry, SAR analogs (AID 1014);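 note: Staphylococcus aureus RN6390 with RNAIII-GFP reporter stimulated by AIP; bacteria incubated with compound for 3 hours at 37 °C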
Conditions: at 20 µM, stronger effect = higher value; inhibition of percent positive cells: flow cytometry fluorescence, measured here: percent reporter-positive cells

| Compound | inhibition of mean fluorescence | inhibition of percent positive cells [%] |
| --- | --- | --- |
| O=C(NCC(c1cccnc1)N1CCN(c2ccc(F)cc2)CC1)c1ccccc1 (stereo not given) | 10% (inactive) | -0.2 |
| Cc1cccc(Nc2c(F)c(F)c(F)c(F)c2C(=O)O)c1 | -16.8% (inactive) | -0.2 |
| O=C(NCC(c1cccnc1)N1CCN(c2ccc(F)cc2)CC1)C1CC1 (stereo not given) | -43% (inactive) | 0.1 |
| COc1c(F)c(F)c(C(=O)O)c(Nc2cccc(C)c2)c1F | -11.5% (inactive) | -1.3 |
| CC(C)c1ccc(NC(=O)C(c2ccc3c(c2)OCO3)N2CCN(C(=O)c3ccco3)CC2)cc1 (stereo not given) | -33.9% (inactive) | -1.4 |
| CC(=O)c1c(C)oc2c1cc(O)c1ccccc12 | 9.1% (inactive) | -0.2 |
| CCOc1ccc(Nc2nc3c(S(=O)(=O)c4ccc(C(C)C)cc4)nnn3c3ccccc23)cc1 | -3.7% (inactive) | -0.1 |
| CC1CCCN(C(C(=O)Nc2ccc3c(c2)OCO3)c2ccccc2)C1 (stereo not given) | 81.5% (active) | 81.9 |
| O=C(NCC(c1cccnc1)N1CCc2ccccc2C1)c1ccc(F)c(F)c1 (stereo not given) | -6.4% (inactive) | -0.1 |
| CCc1ccc(S(=O)(=O)c2nnn3c2nc(Nc2ccc(Oc4ccccc4)cc2)c2cc(Cl)ccc23)cc1 | -16.6% (inactive) | -0.1 |
| N#Cc1c(NC(=O)COC(=O)c2c3c(nc4ccccc24)CCCC3)sc2c1CCCC2 | -13.5% (inactive) | -0.1 |
| COc1ccc(Nc2nc3c(S(=O)(=O)c4ccc(C(C)(C)C)cc4)nnn3c3ccccc23)cc1 | -16.7% (inactive) | -0.8 |
| COc1ccc(Nc2nc3c(S(=O)(=O)c4ccccc4)nnn3c3ccsc23)cc1 | -41.7% (inactive) | 0.3 |
| CCN1CCN(C(C(=O)NC2CCCC2)c2cc3c(cc2[N+](=O)[O-])OCO3)CC1 (stereo not given) | -8.6% (inactive) | -0.6 |
| Cc1ccc(Nc2c(F)c(F)c(F)c(F)c2C(=O)O)c(C)c1 | 4.2% (inactive) | -2.3 |
| COc1ccc(C(=O)NCC(c2cccnc2)N2CCN(c3ccc(F)cc3)CC2)cc1 (stereo not given) | -13.4% (inactive) | -0.3 |
| CCc1ccc(Nc2nc3c(S(=O)(=O)c4ccc(C)cc4)nnn3c3ccccc23)cc1 | 19.1% (inactive) | -1.1 |
| CCOC(=O)c1cnc2ccc(OC)cc2c1Nc1ccccc1C(=O)O | -23.9% (inactive) | -1.3 |

| Compound | inhibition of mean fluorescence | inhibition of percent positive cells [%] |
| --- | --- | --- |
| Cc1ccc(C(C)C)c(OCC(=O)Nc2sc3c(c2C#N)CCCCC3)c1 | -18.6% (inactive) | -0.9 |
| CC(C)c1ccc(NC(=O)C(c2ccc3c(c2)OCO3)N2CCOCC2)cc1 (stereo not given) | 2.7% (inactive) | -0.1 |
| O=C(NCC(c1cccnc1)N1CCN(c2ccccc2F)CC1)c1ccc(F)cc1 (stereo not given) | 11.5% (inactive) | -1.8 |
| CC(=O)Nc1ccc(Nc2nc3c(S(=O)(=O)c4ccc(C(C)C)cc4)nnn3c3ccccc23)cc1 | 13.8% (inactive) | 0.4 |
| O=C(Nc1ccc2c(c1)OCO2)C(c1ccc(Cl)cc1)N1CCN(C(=O)c2ccco2)CC1 (stereo not given) | 2.2% (inactive) | -0.3 |
| CN1CCN(C(=O)C(=O)Nc2ccc3c(c2)OCO3)CC1 | -2.5% (inactive) | 0.1 |
| COc1c(F)c(F)c(C(=O)O)c(Nc2ccccc2C)c1F | 9.6% (inactive) | -0.2 |
| COc1ccc(S(=O)(=O)c2nnn3c2nc(Nc2ccc(C)cc2)c2ccccc23)cc1 | 8.2% (inactive) | -0.3 |
| CC(C)c1ccc(NC(=O)C(c2ccc3c(c2)OCO3)N2CCCCC2)cc1 (stereo not given) | 36.4% (active) | -0.7 |
| CCOC(=O)C1=C(c2ccccc2)NC(SCC(=O)Nc2sc3c(c2C(=O)OCC)CCCC3)=C(C#N)C1c1ccco1 (stereo not given) | -27.4% (inactive) | 0.1 |
| O=C(O)c1ccccc1Nc1ccnc(N2CCOCC2)n1 | 5.6% (inactive) | 0 |
| NC1=NC(=O)CC(C(=O)Nc2cccc3ccccc23)S1 (stereo not given) | 20.2% (inactive) | 1.5 |
| CCOC(=O)c1cnc2c(OC)cccc2c1Nc1ccccc1C(=O)O | -42.9% (inactive) | -1.1 |
| Cc1ccc(N=C2NC(=O)CC(C(=O)Nc3cccc4ccccc34)S2)cc1 (stereo not given) | -4.5% (inactive) | -0.7 |
| Cc1cccc(OCC(=O)Nc2sc3c(c2C#N)CCCC3)c1C | 28.1% (inactive) | 1.4 |
| CC(C)c1ccc(S(=O)(=O)c2nnn3c2nc(N)c2ccccc23)cc1 | 11.1% (inactive) | 0.3 |
| CC(=O)c1cc2c(cc1NC(=O)CN1CCN(C(=O)c3ccco3)CC1)OCO2 | -5.2% (inactive) | -0.1 |
